PubChem BioAssay AID1159580 (chemical genetic matrix, 2015)
About 2,000 (36%) of roughly 5,500 compounds were called active. Inconclusive results (about 18%) are left out. Cut-off read from the data, not from the text of the source: active = normalized growth mostly below about 0.91 (no sharp cut-off); inconclusive = no clear call, values can overlap the other calls; inactive = mostly above about 0.92. Some of the results follow.

Experiment: chemical genetic growth profiling, strain panel (AID 1159580);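 note: tested at 20 µM; growth read once vehicle control cultures reached saturation at 30 °C; 1 = growth at the plate median or of vehicle wells; lower values mean less growth of the strain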
Settings: growth OD
[1] = S. cerevisiae deletion strains, locus YAL013W, strain DEP1, hits give low values
[2] = S. cerevisiae deletion strains, locus YNL128W, strain TEP1, hits give low values
[3] = S. cerevisiae deletion strains, locus YPL241C, strain CIN2, hits give low values

Measured: normalized growth

Nc1ncn(C2OC(CO)C(O)C2O)c(=O)n1 (stereo unspecified)
inactive: [1] 1.02 | S. cerevisiae deletion strains, locus YAL040C, strain CLN3, hits give low values 0.999 | S. cerevisiae deletion strains, locus YCL061C, strain MRC1 (second series), hits give low values 0.999 | S. cerevisiae deletion strains, locus YER002W, strain NOP16, hits give low values 0.997 | [2] 0.994 | S. cerevisiae deletion strains, locus YNL175C, strain NOP13, hits give low values 0.992 | S. cerevisiae deletion strains, locus YNL197C, strain WHI3, hits give low values 1.01 | S. cerevisiae deletion strains, locus YNL224C, strain SQS1, hits give low values 0.988 | S. cerevisiae deletion strains, locus YOR083W, strain WHI5 (second series), hits give low values 1 | [3] 1

NCCCCCCNS(=O)(=O)c1cccc2c(Cl)cccc12
inactive: [1] 1 | S. cerevisiae deletion strains, locus YBR021W, strain FUR4, hits give low values 1 | S. cerevisiae deletion strains, locus YBR229C, strain ROT2, hits give low values 0.982 | S. cerevisiae deletion strains, locus YCL029C, strain bik1, hits give low values 0.983 | S. cerevisiae deletion strains, locus YDL035C, strain GPR1, hits give low values 0.989 | S. cerevisiae deletion strains, locus YDL074C, strain BRE1, hits give low values 1.02 | S. cerevisiae deletion strains, locus YDL101C, strain DUN1, hits give low values 0.991 | S. cerevisiae deletion strains, locus YDL134C, strain PPH21, hits give low values 0.985 | S. cerevisiae deletion strains, locus YDL185W, strain tfp1, hits give low values 0.986 | S. cerevisiae deletion strains, locus YDL192W, strain arf1, hits give low values 0.996 | S. cerevisiae deletion strains, locus YDR101C, strain arx1, hits give low values 0.997 | S. cerevisiae deletion strains, locus YDR150W, strain NUM1, hits give low values 0.987 | S. cerevisiae deletion strains, locus YDR162C, strain NBP2, hits give low values 1.01 | S. cerevisiae deletion strains, locus YDR318W, strain mcm21, hits give low values 0.973 | S. cerevisiae deletion strains, locus YDR388W, hits give low values 0.99 | S. cerevisiae deletion strains, locus YDR502C, strain sam2, hits give low values 0.984 | S. cerevisiae deletion strains, locus YEL061C, strain CIN8, hits give low values 0.995 | S. cerevisiae deletion strains, locus YER110C, hits give low values 0.99 | S. cerevisiae deletion strains, locus YER155C, strain BEM2, hits give low values 1.01 | S. cerevisiae deletion strains, locus YER167W, strain BCK2, hits give low values 0.979 | S. cerevisiae deletion strains, locus YGL078C, strain dbp3, hits give low values 0.998 | S. cerevisiae deletion strains, locus YGL086W, strain mad1, hits give low values 0.958 | S. cerevisiae deletion strains, locus YGL248W, strain PDE1, hits give low values 0.968 | S. cerevisiae deletion strains, locus YGR078C, strain PAC10, hits give low values 1 | S. cerevisiae deletion strains, locus YGR135W, strain pre9, hits give low values 0.988 | S. cerevisiae deletion strains, locus YGR229C, strain SMI1, hits give low values 1.01 | S. cerevisiae deletion strains, locus YGR252W, strain gcn5, hits give low values 0.908 | S. cerevisiae deletion strains, locus YHR030C, strain SLT2, hits give low values 0.989 | S. cerevisiae deletion strains, locus YHR079C, strain IRE1 (second series), hits give low values 0.978 | S. cerevisiae deletion strains, locus YHR094C, strain hxt1, hits give low values 1 | S. cerevisiae deletion strains, locus YHR129C, strain ARP1, hits give low values 1 | S. cerevisiae deletion strains, locus YHR200W, strain rpn10, hits give low values 0.979 | S. cerevisiae deletion strains, locus YIL066C, strain RNR3, hits give low values 0.996 | S. cerevisiae deletion strains, locus YIL073C, strain SPO22, hits give low values 0.957 | S. cerevisiae deletion strains, locus YIL125W, strain kgd1, hits give low values 0.997 | S. cerevisiae deletion strains, locus YIR030C, strain dcg1, hits give low values 0.992 | S. cerevisiae deletion strains, locus YJL095W, strain BCK1, hits give low values 0.988 | S. cerevisiae deletion strains, locus YJL134W, strain LCB3, hits give low values 0.995 | S. cerevisiae deletion strains, locus YJL168C, strain set2, hits give low values 0.994 | S. cerevisiae deletion strains, locus YJL187C, strain SWE1 (second series), hits give low values 0.993 | S. cerevisiae deletion strains, locus YJR043C, strain POL32, hits give low values 0.971 | S. cerevisiae deletion strains, locus YJR075W, strain HOC1, hits give low values 1.02 | S. cerevisiae deletion strains, locus YKL009W, strain mrt4, hits give low values 0.953 | S. cerevisiae deletion strains, locus YKL068W, hits give low values 0.999 | S. cerevisiae deletion strains, locus YKL085W, strain MDH1 (second series), hits give low values 0.991 | S. cerevisiae deletion strains, locus YKL085W, strain MDH1, hits give low values 0.991 | S. cerevisiae deletion strains, locus YKL190W, strain CNB1, hits give low values 0.996 | S. cerevisiae deletion strains, locus YKR001C, strain vps1, hits give low values 0.983 | S. cerevisiae deletion strains, locus YLR039C, strain RIC1, hits give low values 1.01 | S. cerevisiae deletion strains, locus YLR058C, strain SHM2, hits give low values 0.988 | S. cerevisiae deletion strains, locus YLR102C, strain apc9, hits give low values 1 | S. cerevisiae deletion strains, locus YLR262C, strain YPT6, hits give low values 1.02 | S. cerevisiae deletion strains, locus YLR268W, strain sec22, hits give low values 0.999 | S. cerevisiae deletion strains, locus YLR330W, strain CHS5, hits give low values 0.997 | S. cerevisiae deletion strains, locus YLR342W, strain FKS1 (second series), hits give low values 0.935 | S. cerevisiae deletion strains, locus YLR371W, strain rom2, hits give low values 0.993 | S. cerevisiae deletion strains, locus YLR418C, strain cdc73, hits give low values 1 | S. cerevisiae deletion strains, locus YML016C, strain PPZ1, hits give low values 0.989 | S. cerevisiae deletion strains, locus YML032C, strain rad52, hits give low values 0.961 | S. cerevisiae deletion strains, locus YML124C, strain tub3, hits give low values 0.987 | S. cerevisiae deletion strains, locus YMR078C, strain ctf18, hits give low values 0.98 | S. cerevisiae deletion strains, locus YMR223W, strain ubp8, hits give low values 0.961 | S. cerevisiae deletion strains, locus YMR263W, strain SAP30, hits give low values 1.01 | S. cerevisiae deletion strains, locus YMR307W, strain GAS1, hits give low values 0.942 | S. cerevisiae deletion strains, locus YNL067W, strain RPL9B, hits give low values 1.01 | [2] 1.01 | S. cerevisiae deletion strains, locus YNL153C, strain GIM3, hits give low values 1 | S. cerevisiae deletion strains, locus YNL233W, strain BNI4, hits give low values 0.996 | S. cerevisiae deletion strains, locus YNL250W, strain rad50, hits give low values 0.981 | S. cerevisiae deletion strains, locus YNL271C, strain bni1, hits give low values 0.997 | S. cerevisiae deletion strains, locus YNL298W, strain CLA4, hits give low values 0.983 | S. cerevisiae deletion strains, locus YNL307C, strain MCK1, hits give low values 0.965 | S. cerevisiae deletion strains, locus YNL322C, strain KRE1, hits give low values 0.995 | S. cerevisiae deletion strains, locus YNR052C, strain pop2, hits give low values 0.974 | S. cerevisiae deletion strains, locus YOL006C, strain TOP1, hits give low values 0.955 | S. cerevisiae deletion strains, locus YOL012C, strain htz1 0.747 | S. cerevisiae deletion strains, locus YOL147C, strain pex11, hits give low values 0.994 | S. cerevisiae deletion strains, locus YOR061W, strain CKA2, hits give low values 0.995 | S. cerevisiae deletion strains, locus YOR069W, strain VPS5, hits give low values 0.988 | S. cerevisiae deletion strains, locus YOR136W, strain idh2, hits give low values 0.991 | S. cerevisiae deletion strains, locus YOR144C, strain elg1, hits give low values 0.993 | S. cerevisiae deletion strains, locus YOR184W, strain ser1, hits give low values 0.961 | S. cerevisiae deletion strains, locus YOR316C, strain cot1, hits give low values 0.986 | S. cerevisiae deletion strains, locus YPL055C, strain LGE1, hits give low values 1.04 | [3] 0.998 | S. cerevisiae deletion strains, locus YPR119W, strain clb2, hits give low values 1 | S. cerevisiae deletion strains, locus YPR141C, strain kar3, hits give low values 0.999 | S. cerevisiae deletion strains, locus YPR163C, strain tif3, hits give low values 0.985 | S. cerevisiae deletion strains, locus YPR167C, strain met16, hits give low values 0.986 | S. cerevisiae deletion strains, strain wtn01, hits give low values 0.981 | S. cerevisiae strains, strain wild type, hits give low values 0.997
